Assay results from PubChem BioAssay AID504727 (Broad Institute, 2011).
“And” between values parts separate entries of the source, which are not always exact repeats. Equal values may be shown once. The source made the active and inactive calls.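 The calls were made as follows: active = fitted half-maximal concentration AC50 at or below ten times the highest valid tested dose, with signal falling as DNA is displaced (actives reach about 34 µM in these data); inconclusive = flat fit at moderate signal loss, or poor fit quality; inactive = the rest, including signal rising instead of falling.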

Assay: DNA intercalators displacing acridine orange, dose response, artefact control for KSHV LANA DNA-binding inhibitor project, biochemical, fluorescence polarization, cherry-picked samples, set 2 (AID 504727)
Conditions: AC50: Acridine orange-DNA displacement; series mostly up to 35 µM

Compound	AC50
CC(/C=C1\SC(=S)N(CCCC(=O)Nc2ccc(C(=O)O)cc2)C1=O)=C\c1ccccc1	inactive
O=C(c1cccc(S(=O)(=O)NCc2ccccc2)c1)N1CCN(c2ccccc2Cl)CC1	inactive
O=c1c2c(nc3cc(-c4ccc(F)cc4)[nH]n13)CCC2	inactive
COc1ccc(-c2cc(C(=O)N(C)CCc3ccc(OC)c(OC)c3)c3ccccc3n2)cc1	inactive
C=C(C)C(=O)Nc1cccc(C2=NOC3(C2)C[C@@H](C(N)=O)N(C(=O)C2(C)CC2)C3)c1 (some centres not stated)	inactive
CC(C)C(C(=O)O)N1C(=O)/C(=C/C=C/c2ccco2)SC1=S (configuration not stated)	inactive
CCOC(=O)C1Nc2ccc(C(=O)O)cc2C2C=CCC12 (configuration not stated)	inactive
Cc1ccccc1NC(=O)CN1C(=O)N/C(=C\c2cccn2-c2cccc(C(=O)O)c2)C1=O	inactive
O=C(N/N=C\c1ccc([N+](=O)[O-])o1)c1cncc(Br)c1	inactive
O=C1c2ccccc2-c2onc3ccc(NCc4ccco4)c1c23	3.82 µM (active)
COc1ccc(C(C)=O)cc1CN(C)C	inactive
O=C(C1CCCO1)N1CCN(c2ncccn2)CC1 (configuration not stated)	inactive
Cc1c(N)cc(S(=O)(=O)O)cc1NC(=O)c1cccc([N+](=O)[O-])c1	inactive
Cc1c(Cl)cccc1NS(=O)(=O)c1ccc2c(c1)C1C=CCC1C(c1ccc(C(=O)O)cc1)N2 (configuration not stated)	inactive
COC(=O)C[n+]1cccc2ccccc21	8.59 µM (active)
COc1cc2c(cc1OC)CN(C(=O)c1ccc(S(=O)(=O)N3CCCC3)cc1)CC2	inactive
CCOC(=O)C1(Cc2cccc(F)c2)CCN(Cc2c(C)nn(CC)c2C)CC1	inactive
CCOc1ccc(Nc2ccc(N)c(S(=O)(=O)O)c2)cc1	inactive
COc1cc(C(=S)N2CCN(c3cccc(Cl)c3)CC2)ccc1O	inactive
COc1ccc(NS(=O)(=O)c2ccc(C)c(C(=O)N(C)Cc3ccc(OC)cc3OC)c2)cc1	inactive
O=C(c1cnn2c(-c3ccccc3)cc(-c3ccccc3)nc12)N1CCN(Cc2ccccc2)CC1	inactive
O=[N+]([O-])c1cc(-n2cnnn2)ccc1N1CCC(Cc2ccccc2)CC1	inactive
O=C1C(=Cc2ccco2)CCC1=Cc1ccco1	inactive
CS(=O)(=O)c1cccc(C(=O)Oc2ccccc2)c1	inactive

Compound	AC50
O=C1c2c(O)ccc(O)c2C(=O)c2c(NCCNCCO)ccc(NCCNCCO)c21	1.34 µM (active) and 2.32 µM (active)
COC(=O)c1ccccc1OCC(=O)N1CCN(c2ccc(Cl)cc2)CC1	inactive
O=C1/C(=C/c2ccco2)SC(=S)N1c1cccnc1	inactive
Cc1cc[n+](-c2[nH]c(=O)sc2/C=N/N=C(\[O-])c2ccccc2)cc1C	12.9 µM (active)
Oc1ccc2nnc3c(Br)cnn3c2c1	8.34 µM (active)
O=C(O)Cc1c[nH]c2cccc(O)c12	inactive
O=C(NCCCN1CCCC1=O)c1ccc2c(c1)ncn2C1CCCCC1	inactive
O=C1CCN2C=Nc3cccc4ccc1c2c34	2.29 µM (active)
COc1ccc(N=Nc2nc3ccc(Br)cc3n2C)cc1	inactive
COC(=O)C1CCN(C(=O)COC(=O)Cc2c[nH]c3ccccc23)CC1	inactive
Nc1ccc(C(=O)Nc2ccc3c(O)cc(S(=O)(=O)O)cc3c2)cc1	inactive
CCOCCCn1c(SCC(=O)NC(C)(C)C)nc2ccccc2c1=O	inactive
Cc1ccc(OCC(=O)O/N=C(\N)Cc2ccc([N+](=O)[O-])cc2)cc1C	inactive
COC(=O)C1=C(N)OC2=C(C(=O)CCC2)C1c1cccs1 (configuration not stated)	inactive
Nc1cccc(N2C(=O)c3cccc4c(N)ccc(c34)C2=O)c1	5.76 µM (active)
CCOC(=O)c1c(C)n(C)c2ccc(OCCN(C)C)cc12	inactive
O=C(OCCN1C(=O)c2cccc3c(N4CCOCC4)ccc(c23)C1=O)c1ccc(Cl)cc1	18.5 µM (active)
CCN(CC)S(=O)(=O)N1CCN(S(=O)(=O)N2CCOCC2)CC1	inactive
Cc1c(NC(=O)CCC2CCCCC2)cc(C(=O)N2CCOCC2)cc1[N+](=O)[O-]	inactive
CCOc1ccc(C(C)NC(=O)c2ccccc2OCc2c(C)noc2C)cc1OCC (configuration not stated)	inactive
O=C(O)/C=C/c1ccccc1Oc1ccccc1	inactive
COc1ccc(OC2CCN(S(=O)(=O)c3ccc(OC)cc3)CC2)cc1	inactive
N#CCCN(CCC#N)C(=O)C1c2ccccc2Oc2ccccc21	inactive
